# PubChem BioAssay (NCI)
# The panel holds about 83,000 compounds, 20% with a hit somewhere; the sample as a whole holds those more often.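 The test compound was applied at a single concentration to cells in 96-well plates for 48 hours, and percent growth was recorded.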 The source made the active and inactive calls. How the source made its calls: active means growth percent below 10; inactive means the rest.
# Test system: MDA-MB-468 breast
# Test: NCI-60 one-dose screen, 48 h (100 = growth as untreated, 0 = no growth, -100 = all killed)
# Settings: 10 µM unless noted
row,Compound,growth
1,CCOP(=O)(NC(c1ccccc1)c1ccccc1)OCC,104% (inactive)
2,NC(=O)N/N=C/c1ccc(Br)o1,109% (inactive)
3,Cc1ccc(C(C)C)c(O)c1NC(=O)OC(C)C,97.5% (inactive)
4,O=C(/C=C/c1cn(-c2ccccc2)nc1-c1ccc(Cl)cc1)c1ccc(F)cc1,100% (inactive)
5,C=C1C(=O)O[C@H]2[C@H]1CC/C(COC(=O)Nc1nc3ccccc3[nH]1)=C\CC[C@@]1(C)O[C@@H]21,36.9% (inactive)
6,O=C(Nc1ccccc1)c1cc(Cl)ccc1O,47.6% (inactive)
7,Cc1ccc(-c2cc(-c3ccc(C)cc3)nc(NCCNc3ccnc4cc(Cl)ccc34)n2)cc1,-93.2% (active)
8,O=C1/C=C/[C@@H](O)[C@@H]2C[C@@H](O)C[C@H]2/C=C/CCC[C@H]([C@@H](O)CO)O1,-5.34% (active)
9,C#CCOc1ccc(C(Nc2cc(Cl)ccc2Cl)c2nnnn2C2CCCCC2)cc1 (centres undefined),88.5% (inactive)
10,[2H]C([2H])([2H])Oc1cc(F)ccc1/C=C/C(=O)/C=C(/C=C/c1ccc(F)cc1OC([2H])([2H])[2H])OB(F)F,46.1% (inactive)
11,Nc1nn(C(=O)Nc2ccc(Cc3ccccc3)cc2)c2ccc(Cl)cc12,72.3% (inactive)
12,COc1ccc2nc(-c3ccc(Cl)cc3)cc(-c3nnc(SCC(=O)Nc4ccc(/C(C)=N\O)cc4)o3)c2c1,58.4% (inactive)
13,O=C(NNc1ccc(-c2ccccc2)nn1)c1ccccc1,103% (inactive)
14,COc1ccc(-c2nc(S(=O)(=O)c3ccccc3)c(S(=O)CC(=O)N3CCC(C)CC3)o2)cc1 (centres undefined),-15% (active)
